From PubChem
Sfp PPTase inh = blocks B. subtilis Sfp PPTase activity; Q9F4F7; Biochemical Sfp PPTase activity, qHTS; Potency, µM, inactives show largest response in the series, negative = inhibition, hits mostly inhibitors; 310,000 compounds, 3.5% hits; AID 1490;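 further: the enzyme is Sfp with the accession as filed and its product quenches rhodamine fluorescence; 0% = enzyme reaction without inhibitor and -100% = no enzyme wells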
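Reaction rates are the 30-min fluorescence difference (ex 525, em 598 nm) in wells containing 15 nM Sfp, 5 uM rhodamine-CoA and 12.5 uM BHQ-2-YbbR at pH 7.6 with 10 mM MgCl2.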
G9a inh = G9a (human) methyltransferase inhibition | G9a H3K9 monomethylation, AlphaScreen, 2 h | Potency, µM (top dose mostly 102 µM), for the others: at the highest dose activity, negative = inhibition, actives largely listed as inhibitors | 350,000 compounds, 8.8% hits | AID 504332; further: on the % scale 0 is the no-effect control and ±100 the full control effect; nearly all actives have a fitted effect of over 75% in size
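G9a (20 nM) was preincubated 15 min with compound, then reacted 2 h at room temperature with 500 nM biotin-H3K9 peptide and 20 µM SAM. Monomethyl-H3K9 detected by AlphaScreen using anti-H3K9me1 antibody.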
JMJD2A Tudor = blocks the human JMJD2A Tudor domain; AlphaScreen JMJD2A-Tudor / H3K4me3 peptide binding; Potency, µM (highest dose often 114 µM), without a hit: at the top dose activity change, negative = inhibition, hits mostly inhibitors; 390,000 compounds, 4.4% hits; further: on the % scale 0 is the no-effect control and ±100 the full control effect; nearly all actives have a fitted effect of over 50% in size
HP1b binding inh = HP1-beta chromodomain-methylated histone interaction inhibition; P83916; AlphaScreen HP1-beta / biotin-H3K9me3 peptide binding; Potency, µM (top dose mostly 114 µM), without a hit: top-dose activity change, negative = inhibition, hits mostly inhibitors; 390,000 compounds, 0.56% hits; AID 540317; further: nearly all actives have a fitted effect of over 70% in size
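HP1-beta protein (50 nM final) preincubated 30 min at room temperature with biotinylated H3(1-18)K9me3 peptide (50 nM) in PBS pH 7.4, 0.01% Tween-20, then compound added for 30 min. AlphaScreen streptavidin donor/nickel chelate acceptor beads (10 ug/mL final), 30 min dark, luminescence read.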
BAZ2B block = BAZ2B (human) inhibition; AlphaScreen BAZ2B-H3K14Ac peptide displacement; Q9UIF8; Potency, µM (series often up to 114 µM), without a hit: at the top dose activity change, negative = inhibition, most hits filed as inhibitors; 360,000 compounds, 4.4% hits; AID 504333; further: on the % scale 0 is the no-effect control and ±100 the full control effect; nearly all actives have a fitted effect of over 60% in size
Target sequence (Q9UIF8 whole entry, looked up): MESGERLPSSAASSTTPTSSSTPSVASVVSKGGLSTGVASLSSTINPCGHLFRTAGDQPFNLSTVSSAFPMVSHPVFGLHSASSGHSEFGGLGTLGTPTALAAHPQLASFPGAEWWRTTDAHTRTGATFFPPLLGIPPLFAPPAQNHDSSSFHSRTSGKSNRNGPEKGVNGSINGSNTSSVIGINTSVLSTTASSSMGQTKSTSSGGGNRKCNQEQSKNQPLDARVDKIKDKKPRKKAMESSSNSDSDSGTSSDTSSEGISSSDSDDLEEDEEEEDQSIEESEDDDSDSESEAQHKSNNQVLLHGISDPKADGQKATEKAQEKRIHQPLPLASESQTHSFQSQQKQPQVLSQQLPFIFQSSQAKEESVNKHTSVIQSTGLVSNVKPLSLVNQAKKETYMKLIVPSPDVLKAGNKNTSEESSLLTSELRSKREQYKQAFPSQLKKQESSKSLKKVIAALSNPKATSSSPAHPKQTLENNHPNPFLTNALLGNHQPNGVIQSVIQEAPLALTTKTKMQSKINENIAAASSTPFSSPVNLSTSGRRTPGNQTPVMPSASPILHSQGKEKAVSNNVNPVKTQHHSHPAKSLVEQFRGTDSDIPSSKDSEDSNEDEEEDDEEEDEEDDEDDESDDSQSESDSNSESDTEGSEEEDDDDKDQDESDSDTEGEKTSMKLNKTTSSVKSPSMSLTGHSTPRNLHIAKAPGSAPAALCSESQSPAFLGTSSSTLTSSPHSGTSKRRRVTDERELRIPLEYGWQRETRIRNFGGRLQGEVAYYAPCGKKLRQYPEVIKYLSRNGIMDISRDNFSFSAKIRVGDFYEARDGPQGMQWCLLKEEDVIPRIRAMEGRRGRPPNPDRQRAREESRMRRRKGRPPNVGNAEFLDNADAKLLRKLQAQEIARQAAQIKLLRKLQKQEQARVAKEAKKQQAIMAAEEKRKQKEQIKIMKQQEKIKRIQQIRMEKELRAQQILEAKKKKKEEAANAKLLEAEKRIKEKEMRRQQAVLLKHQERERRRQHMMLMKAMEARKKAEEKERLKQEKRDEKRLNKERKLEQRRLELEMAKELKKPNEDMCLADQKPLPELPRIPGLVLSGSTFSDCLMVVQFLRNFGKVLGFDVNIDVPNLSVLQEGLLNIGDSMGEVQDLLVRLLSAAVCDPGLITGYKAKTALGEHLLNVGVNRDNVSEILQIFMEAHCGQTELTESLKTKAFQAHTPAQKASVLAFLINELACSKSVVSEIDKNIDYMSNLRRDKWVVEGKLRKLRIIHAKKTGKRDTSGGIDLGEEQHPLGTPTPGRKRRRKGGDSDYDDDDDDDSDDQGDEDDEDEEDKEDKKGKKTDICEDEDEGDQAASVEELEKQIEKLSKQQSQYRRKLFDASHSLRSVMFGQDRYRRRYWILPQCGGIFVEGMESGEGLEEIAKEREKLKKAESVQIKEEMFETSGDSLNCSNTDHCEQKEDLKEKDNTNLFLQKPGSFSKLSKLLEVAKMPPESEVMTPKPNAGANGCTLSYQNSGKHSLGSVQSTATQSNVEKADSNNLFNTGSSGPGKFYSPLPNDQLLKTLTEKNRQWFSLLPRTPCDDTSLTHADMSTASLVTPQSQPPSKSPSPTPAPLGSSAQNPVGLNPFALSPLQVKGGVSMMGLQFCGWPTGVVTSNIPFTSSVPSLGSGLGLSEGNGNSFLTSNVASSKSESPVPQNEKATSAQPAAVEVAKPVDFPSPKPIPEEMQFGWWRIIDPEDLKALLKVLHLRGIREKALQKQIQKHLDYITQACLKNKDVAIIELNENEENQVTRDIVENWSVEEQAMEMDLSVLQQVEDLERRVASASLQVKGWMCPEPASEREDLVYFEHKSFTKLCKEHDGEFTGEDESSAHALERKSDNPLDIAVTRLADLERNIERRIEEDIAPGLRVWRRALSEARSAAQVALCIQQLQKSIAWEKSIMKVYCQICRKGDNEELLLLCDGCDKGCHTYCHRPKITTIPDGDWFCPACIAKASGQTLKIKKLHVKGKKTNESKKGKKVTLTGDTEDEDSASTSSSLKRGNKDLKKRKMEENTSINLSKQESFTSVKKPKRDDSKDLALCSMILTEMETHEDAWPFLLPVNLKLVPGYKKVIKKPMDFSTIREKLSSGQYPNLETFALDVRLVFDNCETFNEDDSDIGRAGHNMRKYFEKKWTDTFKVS
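BAZ2B 50 nM plus b-H3(5-23)K14Ac 50 nM, PBS pH 7.4/0.01% Tween-20, 30 min RT; compound added (max 110 uM), 30 min RT; streptavidin donor/Ni-chelate acceptor beads 10 ug/mL final, 20 min dark; AlphaScreen read.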
Starred values were filed as active, the others as inactive; ? = inconclusive; · = no result shown; ! = repeats disagree; [ ] = remark or other dose. Shown are actives, neighbours in structure and some others; about 12% of the full set was active somewhere. The call rests on the fitted dose curve; in most records, active means well fitted curve in the direction sought with a large enough effect; inconclusive means small, poorly fitted or top-dose-only effect, or another doubt; inactive means no such curve, though single readings can be large; an effect the other way counts as inactive or inconclusive. Potency means the concentration at half of the fitted maximal effect.

SMILES	Sfp PPTase inh	G9a inh	JMJD2A Tudor	HP1b binding inh	BAZ2B block
COc1ccc(C2(C(=O)NCCN3CCOCC3)CCOCC2)cc1	16%	-33%[59 µM]	-1%	27%	3%
O=C(CSc1ncccn1)Nc1ccc2c(c1)OCO2	·	·	-18%	5%[57 µM]	·
Oc1ccccc1C(=S)N1CCN(C(=S)c2ccccc2O)CC1	28µM*	3.5µM*	-33%	?	6%
Nc1ccc2nn(-c3cc([N+](=O)[O-])ccc3O)nc2c1	-6%	40µM*	-12%	26%	-9%
Cc1noc(C)c1C(=O)OCC(=O)NC1CC1	24%	-48%[59 µM]	2%	21%	1%
Cc1cc2c(cc1S(=O)(=O)N1CCCCC1)OCC(=O)N2	8%	-6%	-17%	?	79µM*!
N#Cc1cccc(S(=O)(=O)NCc2nnc3ccccn23)c1	·	17%[12.7 µM]	3%	45%	12%
CCCN(CCO)Cc1cccc(Br)c1	-18%	?	4.5µM*	?	50µM*
COc1ccc(C(NC(=O)c2cccnc2)c2cc(Cl)c3cccnc3c2O)cc1OC (centres undefined)	-1%	19%[0.501 µM]	-22%	57%	?
Cc1cccc(N2CCN(C(=O)Cc3cn(C)c4ccccc34)CC2)c1C	11%	50µM*	18µM*	?	?
O=c1c2c(-c3ccc(Cl)cc3)csc2ncn1/N=C/c1cccc([N+](=O)[O-])c1O	-6%	40µM*	40µM*	-17%	50µM*
CN(C)c1ccc(CNc2nc(-c3ccco3)nn2S(=O)(=O)c2ccc3ccccc3c2)cc1	·	7.9µM*	8.9µM*	?	8.9µM*
O=C(Nc1cccc(F)c1)c1cc(S(=O)(=O)N2CCC3(CC2)OCCO3)ccc1F	-6%	-31%	·	·	9%
CN(C)S(=O)(=O)c1cccc(NC(=O)CSc2nncn2-c2ccccc2)c1	12%	0%	-18%	25%	-4%
CCn1c(-c2cc(Br)ccc2O)n[nH]c1=S	·	·	13µM*	21%	·
CCOC(=O)c1cnn(-c2nc(C)cc(C)n2)c1N	-5%	-5%[12.7 µM]	-14%	36%	-7%
CCOc1ccc(/C=C/C(=O)Nc2sc3c(c2C(=O)OC)C(C(=O)OC)CC3)cc1 (centres undefined)	·	1.1µM*	56µM*	?	?
COc1ccccc1NC(=S)NC(C)=O	14%	-28%	-12%	10%	-30%
COc1ccc(C(CNC(=O)C(CCSC)NC(=O)c2ccccc2Cl)N2CCOCC2)cc1 (centres undefined)	·	2%	-6%	33%	-6%
Cc1cccc(C)c1NC(=O)C1c2cccc[n+]2CC(=O)N1Cc1cccs1 (centres undefined)	13%	50µM*	-6%	29%	·
Oc1ccc2ccccc2c1CNn1cnnc1	-3%	11µM*	-19%	25%	0%
C#CCOCCOCCOCCNc1nc(N2CCN(C(=O)C(Cc3ccc(O)cc3)n3cc(C(N)CC(C)C)nn3)CC2)nc(N2CCN(C(=O)C(Cc3cc4ccccc4[nH]3)n3cc(C(N)Cc4ccc(O)cc4)nn3)CC2)n1 (centres undefined)	-13%	-1%[12.7 µM]	·	·	35µM*
O=C(CNc1cc(S(=O)(=O)N2CCOCC2)ccc1NCC1CCCO1)Nc1ccc(F)c(F)c1 (centres undefined)	-1%	?	-29%	12%	?
CC(C)(C)NC(=O)C(c1ccncc1)N(C(=O)Cn1nnc(-c2cccs2)n1)C1CCCCC1 (centres undefined)	0%	?	-23%	12%	9%
Cc1ccc(-n2c(C)cc3c2CC(C)(C)CC3=O)cc1C	9%	?	56µM*	-28%	?
SMILES	Sfp PPTase inh	G9a inh	JMJD2A Tudor	HP1b binding inh	BAZ2B block
O=C(CC1Oc2ccccc2NC1=O)NCCc1ccccc1 (centres undefined)	17%	-13%	?	8%	41%
CC(C)CN1C(=O)C(=O)N(CC(=O)N(C)CC(=O)Nc2ccc(Cl)c(C(F)(F)F)c2)C1=O	·	4%[12.7 µM]	-8%	30%	-23%
Cc1cccc(NC(=S)NNC(=O)c2ccco2)c1	0%	-9%[12.7 µM]	-18%	2%	-6%
O=[N+]([O-])c1cc(/C=N/Nc2nc3ccccc3[nH]2)c(O)cc1O	-21%	50µM*	28µM*	?	20µM*
C=C(C)C(=O)Nc1cccc(C2=NOC3(C2)C[C@@H](C(N)=O)N(C(=O)/C(C)=C/C)C3)c1 (some centres undefined)	6%	?	3.2µM*	3.5µM*	1.8µM*
Cc1noc(C(=O)N2CCN(Cc3ccc4c(c3)OCO4)CC2)c1Cl	10%	?	-8%	29%	-31%
C#CCSc1nc2sc3c(c2c(=O)n1C)CCC3	-2%	45µM*	79µM*	?	50µM*
Cc1ccsc1C=C1C(=O)c2ccccc2C1=O	3%	28µM*	?	-7%	?
Clc1cccc(-c2ccc3ncnc(NCc4ccc5c(c4)OCO5)c3c2)c1	·	1%[12.7 µM]	·	·	-33%
CCc1ccc(NC(=O)C(C)OC(=O)c2cc(=O)[nH]c3ccc(S(=O)(=O)Nc4ccc(F)cc4)cc23)cc1 (centres undefined)	17%	30%[12.7 µM]	-3%	27%	2%
c1ccc2c(OCCCN3CCCCCC3)cccc2c1	-7%	·	22µM*	?	56µM*
Cc1ccc(/C=C2/SC(=S)N(C3CCCCC3)C2=O)o1	-27%	40µM*	-32%	-14%[57 µM]	?
N/C(=N\OC(=O)COc1ccc([N+](=O)[O-])cc1)c1cccnc1	15%	-8%	-10%	10%	-4%
CCOC(=O)N1CCN(C(=O)CCC(=O)c2ccc(OCC)cc2)CC1	1%	-6%	-1%	-1%	-16%
COCCNc1nc(C)c(C(C)=O)s1	16%	40µM*	-15%	45%	-29%
O=C(Nc1cccc(-c2ccc(N3CCCCC3)nn2)c1)c1ccco1	·	50µM*	-16%	10%	-26%
Cc1csc(C(C#N)C(=O)c2ccncc2)n1 (centres undefined)	-10%	50µM*	-17%	14%	-38%
Cc1cc(NC(=O)CN2CCN(S(=O)(=O)c3ccc(Cl)cc3)CC2)no1	17%	-49%[59 µM]	-13%	34%	-6%
CN1/C(=C\C(=O)Nc2ccc(F)cc2)C(C)(C)c2ccccc21	0%	45µM*	-27%	2%	?
Cc1ccc(C(C)C)c(OCCOCCN2CCNCC2)c1	·	·	-23%	5%	·
COc1cccc(C(C(=O)NC2CCCC2)N(C(=O)c2ccco2)c2ccc(C(C)=O)cc2)c1OC (centres undefined)	11%	-5%	-2%	34%	-21%
O=C(N/N=C/c1ccc2ncccc2c1)c1ccco1	-2%	14µM*	79µM*	2%	-16%
O=C(COC(=O)/C=C/c1ccco1)Nc1ccccc1	-9%	56µM*	-23%	-2%	?
COc1ccccc1NCC(=O)NNC(C)C(=O)Nc1cccc(Cl)c1 (centres undefined)	16%	1%	-29%	19%	-18%
O=C(NC1CCCCC1)C(=S)NCCc1ccccc1	28µM*	11µM*	-5%	-15%	-9%
O=C(Nc1cnc(N2CCC(N3CCCCC3)CC2)c(C(=O)O)c1)c1ccc(Br)cc1	·	?	79µM*	-3%	?
O=C(Nc1nnc(S(=O)(=O)N2CCCCCC2)s1)c1ccccc1Cl	29%	10µM*!	?	50%	?
